The panel holds about 83,000 compounds, 20% with a hit somewhere; the sample as a whole holds those more often.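 Negative percent growth values reflect cell death: -40 means 40% of the cells present at the start died, and -100 means all died.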 Activity calls are given as the source filed them. The calls were made as follows: active = growth percent below 10; inactive = the rest.
Assays:
Assay in all cases: NCI-60 one-dose screen, 48 h (100 = growth as untreated, 0 = no growth, -100 = all killed)
SR leukemia = conditions: 10 µM unless noted
RPMI-8226 leukemia = conditions: 10 µM
OVCAR-8 ovarian = conditions: 10 µM unless noted
OVCAR-5 ovarian = conditions: 10 µM unless noted
OVCAR-4 ovarian = conditions: 10 µM unless noted
SK-OV-3 ovarian = conditions: 10 µM
IGROV1 ovarian = conditions: 10 µM unless noted
OVCAR-3 ovarian = conditions: 10 µM unless noted
HS 578T breast = conditions: 10 µM unless noted
NCI/ADR-RES ovarian = conditions: 10 µM unless noted
T-47D breast = conditions: 10 µM
BT-549 breast = conditions: 10 µM unless noted
MDA-MB-435 melanoma = conditions: 10 µM unless noted
SW-620 colon = conditions: 10 µM unless noted
MCF7 breast = conditions: 10 µM unless noted
HCT-116 colon = conditions: 10 µM unless noted
HCC-2998 colon = conditions: 10 µM unless noted
KM12 colon = conditions: 10 µM unless noted

Measured: growth

C=CC(=O)N1CC2(CC(n3nc(-c4ccc(Oc5ccccc5)cc4)c4c(N)ncnc43)C2)C1
inactive: SR leukemia 31.5% | RPMI-8226 leukemia 41% | OVCAR-8 ovarian 28.7% | OVCAR-5 ovarian 54.8% | OVCAR-4 ovarian 27.4% | IGROV1 ovarian 10.7% | OVCAR-3 ovarian 30.9% | NCI/ADR-RES ovarian 41.6% | T-47D breast 36.4% | BT-549 breast 29.9% | MDA-MB-435 melanoma 30.4% | SW-620 colon 78.8% | MCF7 breast 26.5% | HCT-116 colon 45.4% | HCC-2998 colon 64.9% | KM12 colon 48.9%
active: SK-OV-3 ovarian 5.31% | HS 578T breast -11.6%

C[C@@H](Oc1cc(-c2cnn(C3CC4(CCNCC4)C3)c2)cnc1N)c1c(F)ccc(Cl)c1Cl
active: SR leukemia -29.2% | RPMI-8226 leukemia -40.1% | T-47D breast -27.9% | MDA-MB-435 melanoma -70.4% | SW-620 colon -46% | MCF7 breast -34.6% | HCT-116 colon -22.5% | HCC-2998 colon 6.25%
inactive: OVCAR-8 ovarian 39.8% | OVCAR-5 ovarian 27.8% | OVCAR-4 ovarian 40.7% | SK-OV-3 ovarian 62.6% | IGROV1 ovarian 47.7% | OVCAR-3 ovarian 44.4% | HS 578T breast 25.6% | NCI/ADR-RES ovarian 61.5% | BT-549 breast 58.6%

CN1CCc2c(Sc3ccc(C(=O)NO)cc3)c3ccccc3n2C1
active: RPMI-8226 leukemia 7.63% | OVCAR-8 ovarian 7.62% | HCT-116 colon 3.85%
inactive: SR leukemia 12.6% | OVCAR-5 ovarian 27.1% | OVCAR-4 ovarian 28.3% | SK-OV-3 ovarian 62.4% | IGROV1 ovarian 75.6% | OVCAR-3 ovarian 42.8% | HS 578T breast 60.2% | NCI/ADR-RES ovarian 75.2% | T-47D breast 39.7% | BT-549 breast 76.9% | MDA-MB-435 melanoma 23.7% | SW-620 colon 19.6% | MCF7 breast 32.5% | HCC-2998 colon 66.5%

CCCCCCCCCCCCCCNc1nc(CO)ncc1-c1ccc(C(F)(F)F)cc1
inactive: SR leukemia 102% | RPMI-8226 leukemia 93.9% | OVCAR-8 ovarian 99.5% | OVCAR-5 ovarian 103% | OVCAR-4 ovarian 112% | SK-OV-3 ovarian 91.7% | IGROV1 ovarian 104% | OVCAR-3 ovarian 103% | HS 578T breast 93.2% | NCI/ADR-RES ovarian 100% | T-47D breast 95.6% | BT-549 breast 110% | MDA-MB-435 melanoma 102% | SW-620 colon 103% | MCF7 breast 96.2% | HCT-116 colon 94.1% | HCC-2998 colon 99.4% | KM12 colon 99.4%

Cc1ccc(N=c2nc3sc4c(C)ccc(C)c4n3c(N)c2C#N)cc1
inactive: SR leukemia 111% | RPMI-8226 leukemia 85.1% | OVCAR-8 ovarian 104% | OVCAR-5 ovarian 104% | OVCAR-4 ovarian 88.9% | SK-OV-3 ovarian 96.3% | IGROV1 ovarian 95.1% | OVCAR-3 ovarian 106% | HS 578T breast 104% | NCI/ADR-RES ovarian 106% | T-47D breast 90.8% | BT-549 breast 97.2% | MDA-MB-435 melanoma 110% | SW-620 colon 105% | MCF7 breast 88.3% | HCT-116 colon 94.4% | HCC-2998 colon 110% | KM12 colon 97.7%

O=[N+]([O-])c1cc2c(cc1Br)C1C(C3C2C(Cl)(Cl)C(Cl)=C(Cl)C3(Cl)Cl)C(Cl)(Cl)C(Cl)=C(Cl)C1(Cl)Cl (centres undefined)
inactive: SR leukemia 80.2% | RPMI-8226 leukemia 88.1% | OVCAR-8 ovarian 97% | OVCAR-5 ovarian 102% | OVCAR-4 ovarian 102% | SK-OV-3 ovarian 101% | IGROV1 ovarian 102% | OVCAR-3 ovarian 95.6% | HS 578T breast 114% | NCI/ADR-RES ovarian 94% | T-47D breast 90.8% | BT-549 breast 93.1% | MDA-MB-435 melanoma 103% | SW-620 colon 115% | MCF7 breast 91.5% | HCT-116 colon 89.7% | HCC-2998 colon 93.4% | KM12 colon 106%

Nc1nc2c(s1)CCc1c-2c(Br)n(Cc2ccccc2)c1Br
inactive: SR leukemia 20.8% | RPMI-8226 leukemia 51.7% | OVCAR-8 ovarian 74.3% | OVCAR-5 ovarian 105% | OVCAR-4 ovarian 81.8% | SK-OV-3 ovarian 108% | IGROV1 ovarian 104% | OVCAR-3 ovarian 52.5% | HS 578T breast 96.9% | NCI/ADR-RES ovarian 89.7% | T-47D breast 34.3% | BT-549 breast 93.7% | MDA-MB-435 melanoma 95.6% | SW-620 colon 35.3% | MCF7 breast 78.4% | HCT-116 colon 23.5% | HCC-2998 colon 102% | KM12 colon 108%

Cc1nc2cc(Nc3nc(NCCN)nc(Nc4ccc(F)cc4)n3)ccc2n1Cc1ccccc1
inactive: OVCAR-8 ovarian 89.1% | OVCAR-5 ovarian 106% | OVCAR-4 ovarian 77% | SK-OV-3 ovarian 95.5% | IGROV1 ovarian 81.4% | OVCAR-3 ovarian 86.7% | HS 578T breast 102% | NCI/ADR-RES ovarian 103% | T-47D breast 69.1% | BT-549 breast 90% | MDA-MB-435 melanoma 80.4% | SW-620 colon 73.9% | MCF7 breast 68.8% | HCT-116 colon 60.3% | HCC-2998 colon 70.6% | KM12 colon 70.6%
active: SR leukemia -26.5% | RPMI-8226 leukemia -45%

O=C1CC(c2ccsc2)c2snc(-c3ccc(Cl)cc3)c2N1 (centres undefined)
inactive: SR leukemia 20.9% | RPMI-8226 leukemia 12.5% | OVCAR-8 ovarian 40.8% | OVCAR-5 ovarian 47.7% | OVCAR-4 ovarian 37.5% | IGROV1 ovarian 40.7% | HS 578T breast 46% | NCI/ADR-RES ovarian 16.8% | T-47D breast 30.6% | BT-549 breast 32.8% | SW-620 colon 33.4% | HCT-116 colon 21.5% | HCC-2998 colon 58.5% | KM12 colon 27.6%
active: SK-OV-3 ovarian -3.45% | OVCAR-3 ovarian -14% | MDA-MB-435 melanoma -20.9% | MCF7 breast 7.59%

O=C(O)CCN1CCN(c2cccc(Cl)c2)CC1
inactive: SR leukemia 88% | RPMI-8226 leukemia 112% | OVCAR-8 ovarian 99.1% | OVCAR-5 ovarian 98.9% | OVCAR-4 ovarian 92% | SK-OV-3 ovarian 104% | IGROV1 ovarian 105% | OVCAR-3 ovarian 122% | HS 578T breast 105% | NCI/ADR-RES ovarian 112% | T-47D breast 98.3% | BT-549 breast 104% | MDA-MB-435 melanoma 93.1% | SW-620 colon 107% | MCF7 breast 86.1% | HCT-116 colon 102% | HCC-2998 colon 114% | KM12 colon 114%

CCCCC(CCCC)(S(=O)(=O)CC)S(=O)(=O)CC
inactive: SR leukemia 92.3% | RPMI-8226 leukemia 90.8% | OVCAR-8 ovarian 102% | OVCAR-5 ovarian 103% | OVCAR-4 ovarian 110% | SK-OV-3 ovarian 105% | IGROV1 ovarian 104% | OVCAR-3 ovarian 105% | HS 578T breast 104% | NCI/ADR-RES ovarian 102% | T-47D breast 101% | BT-549 breast 96.6% | MDA-MB-435 melanoma 97.4% | SW-620 colon 102% | MCF7 breast 105% | HCT-116 colon 98.9% | HCC-2998 colon 111% | KM12 colon 96.7%

Clc1ccc(Nc2nc(Nc3ccccc3)nc(Nc3ccc(-c4cc(-c5ccc(Cl)cc5)on4)cc3)n2)cc1
inactive: SR leukemia 51.5% | RPMI-8226 leukemia 50.8% | OVCAR-8 ovarian 39.4% | OVCAR-5 ovarian 87.2% | OVCAR-4 ovarian 64.6% | SK-OV-3 ovarian 91.2% | IGROV1 ovarian 34.7% | OVCAR-3 ovarian 71.6% | HS 578T breast 11.7% | NCI/ADR-RES ovarian 51.4% | T-47D breast 71.7% | BT-549 breast 59.1% | MDA-MB-435 melanoma 11.1% | SW-620 colon 38.7% | MCF7 breast 50% | HCT-116 colon 27.4% | HCC-2998 colon 56.4% | KM12 colon 56.9%

O=C(Nc1ccc(F)cc1)c1ccc(C(=O)Nc2ccc(F)cc2)cc1
inactive: SR leukemia 94.5% | RPMI-8226 leukemia 113% | OVCAR-8 ovarian 99.6% | OVCAR-5 ovarian 101% | OVCAR-4 ovarian 93.4% | SK-OV-3 ovarian 103% | IGROV1 ovarian 109% | OVCAR-3 ovarian 109% | HS 578T breast 106% | NCI/ADR-RES ovarian 116% | T-47D breast 99.1% | BT-549 breast 112% | MDA-MB-435 melanoma 101% | SW-620 colon 109% | MCF7 breast 95.9% | HCT-116 colon 96.2% | HCC-2998 colon 111% | KM12 colon 108%

Nc1nc(N)c(C=Nc2ccc(Br)cc2)c(Nc2ccc(Br)cc2)n1
inactive: SR leukemia 64.2% | RPMI-8226 leukemia 113% | OVCAR-8 ovarian 87.3% | OVCAR-5 ovarian 79.3% | OVCAR-4 ovarian 107% | SK-OV-3 ovarian 104% | IGROV1 ovarian 86.3% | OVCAR-3 ovarian 149% | HS 578T breast 80.8% | NCI/ADR-RES ovarian 77.6% | T-47D breast 76.8% | BT-549 breast 69.3% | MDA-MB-435 melanoma 84.7% | SW-620 colon 99.7% | MCF7 breast 72.7% | HCT-116 colon 78.5% | HCC-2998 colon 83.5% | KM12 colon 86.3%

Cc1nc2cc(Nc3nc(Cl)nc(Nc4ccc(F)cc4)n3)ccc2n1Cc1ccccc1
active: HCT-116 colon 3.88%
inactive: SR leukemia 57.5% | RPMI-8226 leukemia 15.3% | OVCAR-8 ovarian 81.5% | OVCAR-5 ovarian 86.3% | OVCAR-4 ovarian 85.8% | SK-OV-3 ovarian 95.9% | IGROV1 ovarian 83% | OVCAR-3 ovarian 94.2% | HS 578T breast 79.5% | NCI/ADR-RES ovarian 95.6% | T-47D breast 57% | BT-549 breast 90.6% | MDA-MB-435 melanoma 95.6% | SW-620 colon 84.8% | MCF7 breast 61.5% | HCC-2998 colon 94.5% | KM12 colon 69.2%

COc1ccc(NC(=O)c2ccc3c(c2)nc(-c2ccc(Cl)cc2)n3-c2cc(C(C)(C)C)[nH]n2)cc1
inactive: SR leukemia 79.7% | RPMI-8226 leukemia 90.2% | OVCAR-8 ovarian 89.3% | OVCAR-5 ovarian 100% | OVCAR-4 ovarian 72.7% | SK-OV-3 ovarian 114% | IGROV1 ovarian 88.7% | OVCAR-3 ovarian 94.5% | HS 578T breast 62% | NCI/ADR-RES ovarian 80.1% | T-47D breast 74.5% | BT-549 breast 81.3% | MDA-MB-435 melanoma 88.9% | SW-620 colon 104% | MCF7 breast 83% | HCT-116 colon 80.7% | HCC-2998 colon 112% | KM12 colon 84%

O=C(NCc1cccnc1)c1ccc([N+](=O)[O-])o1
inactive: SR leukemia 23% | RPMI-8226 leukemia 52.8% | OVCAR-4 ovarian 63.9% | SK-OV-3 ovarian 32.3% | IGROV1 ovarian 33.7% | T-47D breast 57% | MCF7 breast 13.9%
active: OVCAR-8 ovarian 4.23% | OVCAR-5 ovarian -1.25% | OVCAR-3 ovarian -4.71% | HS 578T breast -9.03% | NCI/ADR-RES ovarian -29.1% | BT-549 breast 4.28% | MDA-MB-435 melanoma -19.9% | SW-620 colon -65.3% | HCT-116 colon -4.08% | HCC-2998 colon -97.6% | KM12 colon 0.0106%

Source: PubChem BioAssay (NCI)
